The test system of one test is WaGa. The experiment in a line: qHTS assay to identify novel small-molecules to repurpose for Merkel cell carcinoma treatment (AID 1296009). Also: nearly all actives have a fitted effect of over 60% in size. The note with it: MCC and control cell lines, CellTiter-Glo viability, 72 h; series mostly up to 46 µM. In a few lines:
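Viability readout: ATP luminescence (CellTiter-Glo) after 72 hr drug exposure at 37 degree celsius. Dose-response format was 8 points for NPC and 11 points for MIPE; data normalized to in-plate controls.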
In general terms: qHTS replaces the single test concentration by a dilution series.

Another test relates to C33A. The experiment in a line: Primary qHTS to identify gynecologic anti-cancer compounds using libraries of approved drugs and bioactive compounds (AID 1345084). Also: nearly all actives have a fitted effect of over 55% in size. The note with it: Gynecologic cancer cell panel viability, ATPlite luminescence, 48 h; series mostly up to 57.5 µM. In a few lines: (§1)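 Cells, 1,000 per well, were allowed to settle for 16 h at 37 C before compound addition. Five concentrations were tested for 48 h, and viability was read by ATPlite luminescence after 15 min at room temperature.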

A further test concerns CAOV3. The description is as above. Particulars: Gynecologic cancer cell panel viability, ATPlite luminescence, 48 h; series mostly up to 57.5 µM. The method in brief: as §1
A general note: In ATP-based viability assays light output follows the ATP content of the culture.

Another test concerns CASKI. The test is described as above. Particulars: Gynecologic cancer cell panel viability, ATPlite luminescence, 48 h; series mostly up to 57.5 µM. The method in brief: as §1
In the next test the test system is Es-2. The test is described as above. Particulars: Gynecologic cancer cell panel viability, ATPlite luminescence, 48 h; series mostly up to 57.5 µM. The method in brief: as §1
Another test deals with HeLa. Described as above. The note with it: Gynecologic cancer cell panel viability, ATPlite luminescence, 48 h; series mostly up to 57.5 µM. In a few lines: as §1
A further test deals with Hek293T. The description is as above. The note with it: Gynecologic cancer cell panel viability, ATPlite luminescence, 48 h, control line for the selectivity index; series mostly up to 57.5 µM. The method in brief: as §1
A further test concerns JEG-3. Described as above. The note with it: Gynecologic cancer cell panel viability, ATPlite luminescence, 48 h; series mostly up to 57.5 µM. In a few lines: as §1
In a further test the test system is OV90. The test is described as above. The note with it: Gynecologic cancer cell panel viability, ATPlite luminescence, 48 h; series mostly up to 57.5 µM. The method in brief: as §1
The next test relates to PA-1. The test is described as above. The note with it: Gynecologic cancer cell panel viability, ATPlite luminescence, 48 h; series mostly up to 57.5 µM. In a few lines:
as §1

Results filed as inconclusive are left out. Calls of active or inactive are those of the source. Calls follow the shape of the dose curve; as a rule, active = well fitted curve in the direction sought with a large enough effect; inconclusive = small, poorly fitted or top-dose-only effect, or another doubt; inactive = no such curve, though single readings can be large; an effect the other way counts as inactive or inconclusive.
Potency is read from the fitted curve at half-maximal effect.

`CC(NCc1ccc2c(c1)nc(NC(=O)c1ccc(-c3cn[nH]c3)s1)n2CC(C)(C)O)C(C)(C)C` (stereo not drawn): the Potency in the test on WaGa was 0.526 µM (active).

Turning to `c1cc(-c2cnn3cc(-c4ccc(OCCN5CCCCC5)cc4)cnc23)ccn1`, in the test with WaGa, the Potency was 13.2 µM (active).

As to `Clc1cccc(-n2nnnc2NCc2ccccc2Oc2ccccn2)c1Cl`, the Potency entry in the test with WaGa, with C33A, in the test with CAOV3, with CASKI, in the test with Es-2 and in the test with HeLa was “inactive” in each case. Moreover, the Potency entry in the test with Hek293T, in the test on JEG-3, with OV90 and with PA-1 was “inactive” throughout.

`CCOc1cc2ncc(C#N)c(Nc3ccc(F)c(Cl)c3)c2cc1NC(=O)C=CCN(C)C`: the Potency with WaGa was 9.35 µM (active).

Take `CNC(=O)c1ccc(N2C(=S)N(c3cnc(C#N)c(C(F)(F)F)c3)C(=O)C23CCC3)cc1F`: the Potency in the test on WaGa is 9.35 µM (active). Also, the Potency result with C33A, in the test on CAOV3, with CASKI, in the test with Es-2, in the test on HeLa and in the test on Hek293T was “inactive” each time. In addition, the Potency entry in the test on JEG-3, in the test with OV90 and with PA-1 was “inactive” in each case.

Take `COc1ccc(C=Cc2cc(OC)c(OC)c(OC)c2)cc1O`: in the test with WaGa, the Potency result was “inactive”.

For the molecule `O=C1CCC[C@@H]2[C@H]3CCC[N+]4([O-])CCC[C@@H](CN12)[C@@H]34` (stereo partly drawn), the Potency result with WaGa, in the test with C33A, with CAOV3, with CASKI, in the test with Es-2 and in the test with HeLa was “inactive” each time. The Potency entry in the test on Hek293T, in the test with JEG-3, in the test with OV90 and in the test with PA-1 was “inactive” in each case.

On to `CN(C)CCCN=c1c2ccccc2n(C)c2[nH]c(=O)n(C)c(=O)c12`, for which the Potency in the test with WaGa is 7.43 µM (active).

For `O=C(NCCCNc1nc(Nc2cccc(NC(=O)N3CCCC3)c2)ncc1I)c1cccs1`, the Potency with WaGa was 9.35 µM (active).

Turning to `CC1(C)O[C@@H]2C[C@@H]3[C@H]4C[C@@H](F)C5=CC(=O)C=C[C@]5(C)[C@@]4(F)[C@@H](O)C[C@]3(C)[C@]2(C(=O)CO)O1`, in the test with WaGa, the Potency result was “inactive”.

Regarding `CCOc1ccccc1OCCNC(C)Cc1ccc(OC)c(S(N)(=O)=O)c1` (stereo not drawn), the Potency entry in the test on WaGa, with C33A, in the test with CAOV3, with CASKI, in the test on Es-2 and in the test on HeLa was “inactive” in each case. In addition, the Potency entry with Hek293T, with JEG-3, with OV90 and with PA-1 was “inactive” in each case.

In the case of `CC=C1NC(=O)[C@H]2CSSCCC=C[C@H](CC(=O)N[C@H](C(C)C)C(=O)N2)OC(=O)[C@H](C(C)C)NC1=O`, in the test on WaGa, the Potency is 0.0264 µM (active).

`Nc1ccccc1NC(=O)c1ccc(CNc2nccc(-c3cccnc3)n2)cc1`: the Potency with WaGa was 0.418 µM (active); with C33A it was 6.31 µM (active); with CASKI it was 8.91 µM (active); with Es-2, 4.47 µM (active); in the test on HeLa, 0.891 µM (active); with JEG-3, 3.55 µM (active). Besides, in the test with PA-1, the Potency was 0.708 µM (active).

As to `O=C(O)CCCc1c[nH]c2ccccc12`, the Potency entry in the test on WaGa, in the test on C33A, in the test on CASKI, in the test with Es-2, in the test with HeLa and in the test on Hek293T was “inactive” throughout. For the same molecule, the Potency result in the test on JEG-3, in the test on OV90 and with PA-1 was “inactive” throughout.

For the molecule `C=CC(=O)Nc1cccc(Oc2nc(Nc3ccc(N4CCN(C)CC4)cc3OC)ncc2Cl)c1`, the Potency in the test on WaGa was 2.96 µM (active); in the test with CASKI it was 17.8 µM (active). Also, the Potency entry in the test with C33A, in the test with Es-2, in the test on HeLa, in the test on Hek293T, in the test on JEG-3 and with OV90 was “inactive” each time. In addition, the Potency result with PA-1 is “inactive”.

Take `NC(=O)Nc1cc(-c2cccc(F)c2)sc1C(=O)N[C@H]1CCCNC1`: the Potency in the test with WaGa was 5.26 µM (active); in the test with C33A it was 1.12 µM (active); in the test on CAOV3, 1.58 µM (active); with CASKI it was 1.78 µM (active); in the test on Es-2, 0.631 µM (active); in the test on HeLa it was 1.78 µM (active). The Potency in the test with Hek293T is 1 µM (active); in the test on OV90, 2.82 µM (active); in the test with PA-1, 2.82 µM (active).

Regarding `Cc1ccc(CN2CCNCC2)cc1NC(=O)CNc1ccc(F)c(F)c1`, the Potency entry in the test on WaGa, in the test with C33A, in the test with CASKI, in the test with Es-2, with HeLa and in the test with Hek293T was “inactive” in each case. Further, the Potency entry with JEG-3, with OV90 and with PA-1 was “inactive” each time.

With `COc1ccc2c(OCc3nnc4ccc(-c5ccccc5)nn34)ccnc2c1`, the Potency result with WaGa, in the test with C33A, in the test with CASKI, in the test with Es-2, in the test on HeLa and in the test with Hek293T was “inactive” each time. For the same molecule, the Potency result in the test with JEG-3, in the test with OV90 and with PA-1 was “inactive” in each case.

On to `Nc1nccc(Oc2ccc(NC(=O)c3c[nH]cc(-c4ccc(F)cc4)c3=O)cc2F)c1Cl`, for which the Potency in the test with WaGa is 2.35 µM (active). In addition, the Potency result in the test on C33A, with CASKI, in the test on HeLa, in the test with Hek293T, with JEG-3 and in the test on OV90 was “inactive” in each case. Moreover, in the test on PA-1, the Potency entry is “inactive”.

Take `CC[C@@]1(O)C(=O)OCc2c1cc1n(c2=O)Cc2cc3cc(O)ccc3nc2-1`: the Potency was 0.0187 µM (active) in the test with WaGa; 0.794 µM (active) with C33A; 0.398 µM (active) with CASKI; 0.355 µM (active) with Es-2; 1.26 µM (active) with Hek293T; 0.282 µM (active) in the test on PA-1.

`CN(C)Cc1c(C(=O)NCCOc2ccc(C(=O)NO)cc2)oc2ccccc12`: the Potency in the test with WaGa is 0.332 µM (active); with C33A, 4.47 µM (active); in the test on CASKI, 3.98 µM (active); in the test with Es-2 it was 5.01 µM (active); in the test on HeLa, 2.82 µM (active); in the test on Hek293T, 2.82 µM (active). Also, the values for the Potency in the test on JEG-3, with OV90 and with PA-1 were 3.55 µM (active), 1.58 µM (active) and 1 µM (active), respectively.
